From PubChem BioAssay
A selection: hits, their analogues and other compounds. The true share with any hit is near 2.9%.
IP6K1 inhibitor: Primary qHTS assay for small molecule inhibitors of Inositol hexaphosphate kinase 1 (IP6K1); AID 1645851, 2021; hit rate 0.81% among 140,000; activity change, % (series mostly up to about 58 µM); IP6K1 kinase, ADP-Glo luminescence, 2 h; stronger effect = lower value; Inositol hexakisphosphate kinase 1 (Homo sapiens), Q92551; in the data active = activity change below about -25%; note: % is set by controls: 0 for no effect and ±100 for the full control effect
Target sequence (Q92551 whole entry, looked up): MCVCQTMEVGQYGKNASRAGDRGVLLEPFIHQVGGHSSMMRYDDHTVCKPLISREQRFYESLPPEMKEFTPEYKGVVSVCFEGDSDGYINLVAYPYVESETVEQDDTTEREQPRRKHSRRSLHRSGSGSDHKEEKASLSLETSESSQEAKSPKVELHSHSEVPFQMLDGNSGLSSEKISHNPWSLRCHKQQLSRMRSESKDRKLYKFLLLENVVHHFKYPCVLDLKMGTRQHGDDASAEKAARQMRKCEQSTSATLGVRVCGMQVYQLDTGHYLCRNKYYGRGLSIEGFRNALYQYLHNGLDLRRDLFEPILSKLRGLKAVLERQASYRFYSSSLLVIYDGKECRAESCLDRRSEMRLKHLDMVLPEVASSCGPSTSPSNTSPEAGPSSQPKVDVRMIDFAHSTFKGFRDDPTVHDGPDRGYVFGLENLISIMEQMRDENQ
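ADP-Glo luminescence measures ADP made by human IP6K1 during a 2 h RT reaction with ATP/IP6 (mix at 1.3 mM/130 uM); top library doses 57.5 and 19.1 uM final.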
SNCA viab count: GF-AFC viability counterscreen for inhibitors of alpha-synuclein gene (SNCA) expression. HEK-293-SNCA-luc viability, GF-AFC fluorescence, 24 h. Potency, µM (top dose mostly 57.1 µM), without a hit: at the top dose activity change, negative = cytotoxicity, most hits filed as cytotoxic. hit rate 0.12% among 150,000;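 note: potency is the fitted concentration of half-maximal effect; 0% = DMSO-treated cells and -100% = medium-only wells without cells; nearly all actives have a fitted effect of over 30% in size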
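HEK-293-SNCA-luc cells (1500/well) plated 24 h, then exposed 24 h to a dilution series; GF-AFC added 30 min at 37C, fluorescence 405/540 nm; normalised to medium-only and DMSO wells, Hill fit.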
KDM5B inh: Primary screen for KDM5B Histone Demethylases FDH-coupled qHTS | Lysine-specific demethylase 5B (Homo sapiens), Q9UGL1 | KDM5B demethylase, FDH-coupled NADH fluorescence (FDH is formaldehyde dehydrogenase) | Potency, µM (highest dose often 57.7 µM), most hits filed as inhibitors | hit rate 2.6% among 220,000 | AID 1347165, 2019; note: potency is the fitted concentration of half-maximal effect; 0% is about no effect; nearly all actives have a fitted effect of over 70% in size
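Measured: NADH fluorescence change, 30 min, RT. System: KDM5BΔAP 200 nM final, H3K4me3 peptide, α-KG, Fe(II), ascorbate, NAD⁺ plus FDH, pH 7.5 HEPES. Compounds: titrated, 10 min pre-incubation with enzyme.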
SNCA expr inhib: Primary qHTS assay for inhibitors of alpha-synuclein gene (SNCA) expression. HEK-293 SNCA-luciferase knock-in, luminescence, 24 h. Potency, µM (doses to about 57.2 µM), for the others: top-dose activity change, negative = inhibition, usual class: inhibitors. hit rate 0.17% among 140,000;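 note: potency is the fitted concentration of half-maximal effect; plate controls were DMSO cells for no effect and cell-free wells for full effect; nearly all actives have a fitted effect of over 45% in size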
The depositor's hits bear a star; i = inactive; u = inconclusive; x = no result given; [ ] = dose if it differs, or a comment. Unless noted, calls come from the whole dose curve; as a rule, active = well fitted curve in the direction sought with a large enough effect; inconclusive = small, poorly fitted or top-dose-only effect, or another doubt; inactive = no such curve, though single readings can be large; an effect the other way counts as inactive or inconclusive.

SMILES | IP6K1 inhibitor | SNCA viab count | KDM5B inh | SNCA expr inhib
O=C(NCc1ccc(F)cc1)c1nc(-c2ccc(F)cc2)c2ccccn12 | 6.5 | -4.1% | 31.6µM* | 8.9%
COc1ccc2[nH]c3c(c2c1)CCNC31CCN(C(=O)COc2ccc(F)cc2)CC1 | 11.2 | -8.5%[12.5 µM] | u | 5.9%
CC1(C(=O)NCC2CCCO2)CCc2cnc(NCc3ccccc3)nc21 (stereo not drawn) | 1.7 | -0.4%[87.6 µM] | 39.8µM* | -25.8%[87.6 µM]
Cc1ccc(C)c(C(=O)NCc2nnc3cc(-c4nc(C5CC5)no4)ccn23)c1 | 32.7 | 0.6% | 14.1µM* | -17.7%
CC(C)(C)c1ccc(O)c(NC(=O)c2n[nH]c(=O)c3ccccc23)c1 | x | x | i | x
O=c1c2cc(-c3ccc(F)cc3)nn2ccn1CC(O)c1ccc(F)cc1 (stereo not drawn) | -0.2 | 7.0% | 20µM* | -13.2%
CCCc1noc(-c2nc(-c3ccccc3F)no2)n1 | -4.4 | 4.7% | i | 121.5%
O=C(NC1CCCCC1)N1Cc2[nH]cnc2C[C@H]1c1nc(-c2ccc(F)c(Cl)c2)no1 | -9.0 | u | u | 29.8%
Cc1cccc(CN2CCN(C(=O)c3cnc4ccccn4c3=O)CC2=O)c1 | -3.5 | -1.5% | 31.6µM* | u
O=C(CN1CC2CC(C1)[C@H]1CCCC(=O)N1C2)NCCCN1CCc2ccccc2C1 (stereo partly drawn) | 37.5 | 7.4% | u | -16.7%
O=C(c1cccc(F)c1)N1CCC2(CC1)N=C(c1ccc(Cl)cc1)NO2 | 2.2 | -3.9% | 20µM* | 5.6%
COc1c(C)cc(N)cc1C | x | x | i | x
CCc1ccc2c(c1)-c1ccccc1S(=O)(=O)N2CC(=O)Nc1cccc(Cl)c1C | x | x | i | x
CC(C)c1ccc(C(=O)NN)cc1 | x | x | i | x
CCn1nc(C)c(-c2cc(C(=O)NCC3Cn4cccc4CN3C)no2)c1C (stereo not drawn) | -10.2 | -10.2% | u | 2.5%
O=c1cc(-c2ccncc2)oc2c(-c3ccccc3Oc3ccccc3)nccc12 | -16.2 | -17.3%[87.6 µM] | u | 50.5%[87.6 µM]
O=C(CCC[C@H]1NC[C@@H]2CC1CN(Cc1ccccc1)C2)NCCCc1ccccc1 | 11.9 | -10.8% | 7.08µM* | -6.6%
C1=C(c2cc(-c3cccc4[nH]ccc34)cn3cncc23)CCOC1 | -8.8 | -9.7%[87.6 µM] | 25.1µM* | -27.0%[87.6 µM]
CN1Cc2c(cc(N3CCOCC3)nc2-c2ccccc2OC(F)(F)F)C1=O | 4.9 | -27.0%[87.6 µM] | 35.5µM* | 8.8%[87.6 µM]
Cc1ccc(-c2nnc([C@H]3CCN(C4CCC4)C3)o2)cc1 | -2.3 | 1.7%[87.6 µM] | 31.6µM* | 104.7%[87.6 µM]
CCN(CC)c1cc(CCC(=O)N2CCC(COC)CC2)ccn1 | -10.6 | -5.9% | 25.1µM* | -17.3%
O=C(NCc1nnc2cc(-c3nc(C4CC4)no3)ccn12)c1ccncc1 | 13.5 | -4.6% | 28.2µM* | 5.2%
O=C1Nc2ccccc2CN(Cc2ccc(F)cc2)C12CCNCC2 | -12.9 | -9.3% | 44.7µM* | -4.2%
CCOC(=O)c1c(C)c(C(=O)Nc2ccc(Br)cc2C)c(C)n1C | x | x | i | x
Cc1ccccc1NC(=O)Cn1c(=O)c2cccn2c2ccccc21 | x | x | i | x
SMILES | IP6K1 inhibitor | SNCA viab count | KDM5B inh | SNCA expr inhib
COc1ccc(Oc2coc3cc(OCc4ccccc4C)ccc3c2=O)cc1 | x | x | i | x
Cc1cc(C)c(CNC(=O)c2cc(-c3ccccc3O)cc3c2OCCN3C)c(=O)[nH]1 | -17.5 | -17.5%[87.6 µM] | 35.5µM* | -29.7%[87.6 µM]
O=C(NCc1ccccc1)Nc1c(NC2CCCCC2)c2ccccc2oc1=O | x | x | i | x
CCCCc1nn(CC(=O)N2CCC(c3ccccc3)CC2)c(=O)n1CC | -3.4 | -0.6% | i | -14.6%
O=C(NCCCN1CCCC1=O)c1ccc(-c2ncc3cnc(-c4ccccc4)cn23)cc1 | -11.6 | -4.8% | 31.6µM* | 0.0%
Cc1cccc(N2CCN(C(=O)c3cnc4c(C)cccn4c3=O)CC2C)c1 (stereo not drawn) | 17.9 | 1.0% | i | -6.3%
O=C(Nc1ccc(Cl)cc1)c1cc2n(n1)CC(c1ccc(Cl)cc1)OC2 (stereo not drawn) | -7.7 | 5.4% | 31.6µM* | -7.4%
CN(C)c1ncc2c(n1)C(C)(C(=O)Nc1cccc(F)c1)CCC2 (stereo not drawn) | 11.2 | 1.0%[87.6 µM] | 31.6µM* | u
O=[N+]([O-])c1ccc(/C=N/Nc2cccc(Cl)c2)cc1 | x | x | i | x
CC1CC(C(C)(C)C(C)C)CC/C1=N\O (stereo not drawn) | x | x | i | x
Cc1cc(C(=O)N[C@H]2CCOC[C@H]2C2CCOCC2)cc(C)n1 | 8.2 | -0.8% | i | -21.1%
CCn1cc(C(=O)N2CCC3(CC2)CN(C2CCC2)CC3CO)cn1 (stereo not drawn) | 4.5 | -2.7% | 10µM* | 8.3%
NC(=O)C1CCN(c2cc(-c3noc([C@@H]4CCCN4Cc4ccc(Cl)cc4)n3)ccn2)CC1 | 6.9 | -9.0% | 31.6µM* | 10.6%
Cc1nc(NC(=O)C2c3ccccc3C(=O)N(C3CCCC3)C23CCCC3)sc1C (stereo not drawn) | 4.1 | -16.9% | 22.4µM* | -9.2%
CC(C)(C)NC(=O)CN1CCN(C(=O)c2cc3cc(F)ccc3[nH]2)CC1 | x | x | i | x
Cc1cc(C)c(CNC(=O)c2cc(-c3ccccc3C)cc3c2OCCN3C(C)C)c(=O)[nH]1 | -9.0 | -18.4% | 31.6µM* | u
CN(CC(=O)N1CCn2nc(Cc3ccccc3)cc2C1)Cc1ccncc1 | 21.1 | -9.1% | 14.1µM* | 2.2%
O=C1c2cc(N3CCOCC3)nc(-c3cccc(O)c3)c2CN1CC(F)(F)F | 10.9 | -8.0%[87.6 µM] | 39.8µM* | -5.2%[87.6 µM]
Cc1c(-c2ccccc2)[nH]c2c(CNC(=O)C3=NN(C)C(=O)CC3)cc(Cl)cc12 | -9.9 | -23.2% | i | 20.3%
CCC(=O)Nc1cc(C)c(O)c(-c2nc3ccccc3o2)c1 | x | x | i | x
CNC(=O)[C@@H](Cc1ccccc1)N1CCC[C@H]1C(=O)NCCN(C)C | 5.7 | 3.0%[87.6 µM] | i | -1.0%[87.6 µM]
O=C(NCCc1ccc(Cl)cc1)c1nc(-c2ccc(F)cc2)c2cnccn12 | 5.3 | 1.6% | 31.6µM* | -8.3%
CCOc1ccccc1CN1CCC2(CCN(C(=O)Nc3ccc(Cl)cc3)CC2)Oc2ccccc21 | -7.5 | -20.7% | u | 24.6%
O=C(Nc1ccccc1)N[C@H]1CO[C@H]2[C@@H]1OC[C@@H]2Nc1nccc(-c2cccs2)n1 | -10.3 | -15.7%[87.6 µM] | u | 34.1%[87.6 µM]
COc1ccc(/C=N/OCc2ccc(Cl)c(Cl)c2)c(OC)c1 | x | x | i | x
